Assay outcomes: PubChem BioAssay, The Scripps Research Institute Molecular Screening Center
hcDAF-12 act: H. contortus DAF-12 activation, primary screen; AID 652067; HEK293 hcDAF-12 lit1-tk-luc reporter, luminescence; 0% DMSO, 100% Δ7-dafachronic acid; activation, % at 6.8 µM; actives 1.4% (n = 370,000);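 active = activation above the mean of all tested compounds plus 3 SD, cut at about 5.5% in these data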;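 note: 100% = response to 3 µM Δ7-dafachronic acid high control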
ssDAF-12 act: activates DAF-12 receptor from parasite S. stercoralis; activation, % at 6.8 µM; HEK293 ssDAF-12/GRIP1 lit1-tk-luc reporter, luminescence; % of 3 µM dafachronic acid response; actives 1% (n = 370,000); AID 652126;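 active = activation above the mean over all tested compounds plus 3 SD, cut at about 0.9% in these data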;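 note: 0% = DMSO-only wells and 100% = 3 µM delta7-dafachronic acid wells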
hgDAF12 agonist: activates the H. glycines DAF-12 receptor ligand-binding domain | HEK293 GAL4-hgDAF12 UAS-luciferase reporter, agonist luminescence; normalized to butyrate control | activation, % at 6.8 µM | actives 1.8% (n = 370,000) | AID 687014;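 active = activation above a cutoff set at the mean of all screened compounds plus 3 SD, cut at about 10% in these data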;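 note: 0% = DMSO wells and 100% = sodium butyrate wells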
DAX1 inh-1: inhibits human nuclear receptor DAX1 | P51843 | HEK293 Gal4-DAX1 luciferase reporter, luminescence | inhibition, % at 6.75 µM | actives 0.99% (n = 340,000) | AID 504766;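 active = inhibition above the mean over all tested compounds plus 3 SD, cut at about 4.2% in these data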;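 note: 0% = DAX1-transfected cells with DMSO and 100% = empty-vector control cells with DMSO; inhibition shows as a rise in luminescence from relieved DAX1 repression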
Target sequence (P51843 207-470 limits assumed): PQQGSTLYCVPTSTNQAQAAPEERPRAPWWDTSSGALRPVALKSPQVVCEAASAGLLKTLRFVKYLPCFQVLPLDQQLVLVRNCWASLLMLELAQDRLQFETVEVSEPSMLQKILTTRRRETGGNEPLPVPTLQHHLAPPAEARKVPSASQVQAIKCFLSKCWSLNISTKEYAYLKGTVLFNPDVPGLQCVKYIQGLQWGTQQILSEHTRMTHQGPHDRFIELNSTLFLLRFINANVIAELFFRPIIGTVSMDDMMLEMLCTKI
DAX1 inh-2: blocks DAX1 repression of SF-1 activated StAR promoter; HEK293T StAR-luciferase reporter, SF-1/DAX-1 repression relief; inhibition, % at 6.8 µM; actives 1.1% (n = 370,000); AID 652010;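 active = inhibition above the mean over all tested compounds plus 3 SD, cut at about 3.6% in these data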;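 note: 0% = DAX-1 cells with DMSO and 100% = cells lacking DAX-1 with DMSO; higher inhibition means more luminescence from relief of DAX-1 repression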
* = called active by the depositor; . = no result given. A selection: hits, their analogues and other compounds. The true share with any hit is near 4.1%.

SMILES	hcDAF-12 act	ssDAF-12 act	hgDAF12 agonist	DAX1 inh-1	DAX1 inh-2
C/C=C/c1ccc(OCC(=O)OCc2csc(CC(=O)Nc3ccccc3C)n2)c(OC)c1	1	-1	0	5.9*	1
O=C(Nc1cccnc1)c1noc2c1CCCC2	2	-1	6	0	2
CCCCNC(=O)c1cc(-c2ccc3c(c2)OCO3)on1	3	0	2	3	1
O=C(O)CC(=O)Nc1ccccc1	0	0	-1	1	-1
O=S1(=O)N[C@@H](Cc2ccccc2)COc2cc(N3CCCCC3)ccc21	-1	0	0	.	0
Oc1[nH]c2ccccc2c1N=Nc1ccccc1Cl	4	2.5*	7	3	2
O=C(CS(=O)(=O)Cc1ccccc1)N1CCc2ccccc21	3	0	5	0	2
COc1ccc(-c2nc(SC)n(C(=O)c3ccco3)n2)cc1	3	-1	6	4.2*	1
CCOc1ccccc1OCCCC(=O)Nc1cc(S(=O)(=O)N2CCCCC2)ccc1C	-1	-1	-3	1	-1
S=C(N/N=C/c1cccs1)NC1CC2CCC1C2 (centres undefined)	-1	-1	11*	.	0
COC(=O)CC1C(=O)NCCN1C(=S)Nc1ccc(F)cc1 (centres undefined)	1	-1	2	5.2*	0
COC(=O)c1ccc(NC(=O)CSc2ccccc2)cc1	1	0	5	7.4*	2
CCc1ccc2oc(-c3ccc(OC)cc3)cc(=Nc3c(C)n(C)n(-c4ccccc4)c3=O)c2c1	9.1*	0	17*	0	6.5*
Cn1cccc1C(=O)NCc1ccc(Cl)cc1	1	-1	-1	0	0
O=C(CNC(=O)c1ccncc1)N/N=C/c1ccc(Br)cc1	-2	-1	-1	6.5*	0
CC(C)CN(CC(C)C)c1nnc(N)s1	-2	-1	-2	5.9*	0
C=CCN(Cc1ccc(OC)cc1OC)C(C#CCCCC)c1ccccc1 (centres undefined)	0	-1	3	.	.
COc1ccc(/C=C/C(=O)Nc2ccccc2C(=O)N2CCCC2)cc1	0	-2	0	0	1
Cc1cccnc1NC(=O)Nc1ccccc1	2	0	5	4	1
CCN(CC(=O)NCc1cccs1)C(=O)c1ccc(S(=O)(=O)Nc2ccccc2)cc1	-1	-1	1	-1	0
CCCNC(=O)c1ccc(N2CCC3(CC2)CC(c2ccccc2)=NO3)c(NC(=O)Cc2ccc(F)cc2)c1	-2	-1	-4	0	-1
CCN(Cc1nc2ccccc2n1C)c1ccccc1	4	2.1*	6	0	0
CC(C)(C)NC(=O)NC(=O)COC(=O)CNS(=O)(=O)c1ccc(Br)cc1Cl	0	0	5	5.8*	0
Cc1ccccc1-n1c(-c2ccoc2C)n[nH]c1=S	3	1.3*	2	-1	0
C[n+]1c(-c2ccc(C=NNC(=O)c3ccc(C(=O)NN=Cc4ccc(-c5cn6ccccc6[n+]5C)cc4)cc3)cc2)cn2ccccc21	0	-1	1	1	0
SMILES	hcDAF-12 act	ssDAF-12 act	hgDAF12 agonist	DAX1 inh-1	DAX1 inh-2
CN(C)c1ccc(C=NNC(=S)Nc2ccc(F)cc2)cc1	0	-1	11*	5.0*	1
COc1cccc2oc3cc(C#CC4(O)CCCCC4)ccc3c(=O)c12	5.8*	0	6	1	4.0*
Cc1ccc(CSCC(=O)NCc2ccc(F)cc2)cc1	-1	-2	-3	0	0
CC(OC(=O)c1n[nH]c2ccccc12)C(=O)Nc1ccccc1[N+](=O)[O-] (centres undefined)	3	1.0*	4	-1	0
O=C(N/N=C/c1ccccn1)c1ccc(NC(=O)c2ccc(F)cc2)cc1	1	-1	-2	-2	-1
COc1cc(C(F)(F)F)c(C(=O)N(C)Cc2cc(Cl)cc(Cl)c2)cn1	-1	-2	2	1	0
